About 1,400 (0.42%) of roughly 330,000 compounds were called active. Many of the other results were omitted from the sample, so actives are more common in it than they were. Unmarked numbers belong to inactive results.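 Rule for the calls: active = inhibition above its plate's threshold, mean inhibition of all tested compounds on the plate plus 3 SD (cut at about 37% in these data); inactive = the rest.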
Biological target: Orexin/Hypocretin receptor type 1 (Homo sapiens) (UniProt O43613)
Test: blockers of orexin-A calcium signaling via HCRTR1 – fluorescence, CHO/OX1R cells, Fluo-8 calcium, primary screen (AID 434989);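 note: 0% = orexin A challenge wells and 100% = SB-334867-A antagonist wells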
Conditions: Fluo-8 calcium fluorescence, at 5 µM, hits give high values

Sequence of Orexin/Hypocretin receptor type 1 (Homo sapiens) (O43613 whole entry, looked up): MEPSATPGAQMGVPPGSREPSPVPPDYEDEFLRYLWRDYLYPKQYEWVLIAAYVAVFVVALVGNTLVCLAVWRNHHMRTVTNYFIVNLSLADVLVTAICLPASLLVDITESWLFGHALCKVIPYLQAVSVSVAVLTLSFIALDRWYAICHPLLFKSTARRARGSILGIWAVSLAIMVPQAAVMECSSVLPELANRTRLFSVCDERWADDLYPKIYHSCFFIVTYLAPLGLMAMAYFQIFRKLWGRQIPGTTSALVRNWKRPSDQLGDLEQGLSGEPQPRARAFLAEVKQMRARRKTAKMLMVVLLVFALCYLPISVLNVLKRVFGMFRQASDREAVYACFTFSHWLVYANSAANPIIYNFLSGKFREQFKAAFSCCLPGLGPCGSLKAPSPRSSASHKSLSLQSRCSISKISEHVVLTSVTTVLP

SMILES	inhibition
COc1ccc(-c2sc3ccc(OC)cc3c2C#Cc2ccccn2)cc1	-20.1%
COc1ccc(-c2nc3cc(C)ccn3c2NC2CCCCC2)cc1SC1CCCCC1	25.4%
CC1CCCCC1NC(=O)Cn1c(=O)cnc2ccccc21 (stereo unspecified)	-6.73%
Cc1ccc(C)c(N2CCN(C(=O)CCc3nc(-c4cccc(C(F)(F)F)c4)no3)CC2)c1	-15.5%
Oc1c(Cl)cc(Cl)c(Cl)c1Cc1c(O)c(Cl)cc(Cl)c1Cl	42.3% (active)
COC(=O)Cn1cc(/C=C/[N+](=O)[O-])c2ccccc21	-4.68%
CC(=O)Nc1ccc(NC(=O)COC(=O)C2CCC(C(C)(C)C)CC2)cc1 (stereo unspecified)	-1.79%
CC(=O)N1CCCc2cc(S(=O)(=O)N3CCCC(C(=O)NCc4ccc(Cl)cc4)C3)ccc21 (stereo unspecified)	-22.5%
CC(C)(C)OC(=O)C1=C(CO)CS[C@@H]2[C@H](NC(=O)Cc3ccccc3)C(=O)N12	1.11%
CCc1ccccc1NC(=O)c1ccc2snnc2c1	-1.72%
COc1ccc2sc(-c3ccc(N(C)C)cc3)c(C#CCO)c2c1	61% (active)
CCOC(=O)Cn1c(-c2cccnc2Cl)nc2ccccc21	-7.78%
CCCc1nc2c(c(=O)c3ccccc3n2C)c(=O)n1-c1cc(C)cc(C)c1	-30.9%
Cc1ccc(CNC(=O)Cn2cnc3c(NCc4ccccc4)ncnc32)o1	10.5%
CCN(CC(=O)Nc1ccccc1OC)C(=O)Cn1cnc2ccccc2c1=O	-15.9%
CC(=O)c1ccc(NC(=S)NC(=O)CC(C)C)cc1	3.22%
O=C(NC(Nc1nc2ccc([N+](=O)[O-])cc2s1)(C(F)(F)F)C(F)(F)F)c1ccccc1	59.4% (active)
C#CCOCCOCCOCCNc1nc(N2CCN(C(=O)[C@H](CCC(=O)O)n3cc(CN)nn3)CC2)nc(N2CCN(C(=O)[C@H](CCC(=O)O)n3cc(CN)nn3)CC2)n1	-6.85%
CC(NC(=O)COC(=O)c1ccc2ccccc2n1)c1ccccc1 (stereo unspecified)	-14.8%
C[C@@H](CN1CCC[C@H]1CN1C(N)=NC[C@@H]1Cc1ccccc1)N1C[C@@H](Cc2ccccc2)N(CCCC2CCCC2)C1=N	-9.98%
COc1ccc2nc3n(c(=O)c2c1)-c1ccc(Cl)cc1C(=O)NC3Cc1ccccc1 (stereo unspecified)	-24.8%

SMILES	inhibition
CCN(CC)S(=O)(=O)c1ccc(N(C)CCc2ccc(OC)c(OC)c2)nc1	-17%
CC(=O)Nc1ccc(/C=N/NC(=O)c2cccs2)cc1	18.2%
C/C(N)=C(/C#N)C(=O)COC(=O)c1cc(-c2cccc(Br)c2)nc2ccccc12	15.2%
O=C(O)c1ccccc1CSc1nc2ccccc2s1	-10.9%
CC(=O)c1ccc(-c2ccc(Cn3c(C)nc4cc(N)c(C)nc43)cc2)cc1	-25.1%
O=C1CCC/C=C/C[C@@H](CC(=O)N(CCO)Cc2ccccc2)C(=O)NC[C@H](c2ccccc2)O1	-18%
Cc1cccc(C(=O)N[C@H](C(=O)NCc2cccs2)C(C)C)c1	-7.31%
Cc1ccc(C)c(S(=O)(=O)N2CCN(c3ncnc4sccc34)CC2)c1	51.7% (active)
Fc1ccc2[nH]c3c(N4CCSCC4)ncnc3c2c1	52.4% (active)
c1ccc(-c2cc(-c3ccccc3)[nH]n2)cc1	-9.86%
Cn1c(N)c(C(=O)COC(=O)c2ccc3ccccc3c2)c(=O)n(C)c1=O	51.1% (active)
Cc1ccc(N2C(=O)N3[C@@H]4c5ccccc5OC[C@@H]4[C@@H](c4ccccc4)[C@@]3(C)C2=O)cc1	-30.9%
CCn1c(COc2cccc(OC)c2)nnc1SCC(=O)N1CCOCC1	-6.58%
CC(=O)NC(Cc1c[nH]c2ccccc12)C(=O)O (stereo unspecified)	-1.34%
N#CC(=C1SC=CS1)c1nc(-c2ccccc2)cs1	89.5% (active)
CN(Cc1ccccc1)C(=O)COC(=O)/C=C/c1ccc2c(c1)OCO2	-11.9%
COC(=O)[C@]1(Cc2ccccc2)N[C@H](CN(C)S(=O)(=O)c2ccc(OC(F)(F)F)cc2)[C@@H]2C(=O)N(C)C(=O)[C@@H]21	-30.2%
Cc1ccc(S(=O)(=O)NC[C@H]2O[C@@H](n3cnc4c(N)ncnc43)[C@H](O)[C@@H]2O)s1	-0.44%
CN(C)S(=O)(=O)c1cccc(NC(=O)Cc2ccsc2)c1	-7.6%
O=C(/C=C(O)/C=C/c1ccc(O)cc1)/C=C/c1ccc(O)cc1	88% (active)
O=C(COC(=O)CN1C(=O)C2CCCCC2C1=O)Nc1ccc(F)c(F)c1F (stereo unspecified)	-8.95%

SMILES	inhibition
COC(=O)c1ccc(C)c(NC(=O)Cn2c(C)csc2=O)c1	-20%
O=C(NCCN1C(=O)S/C(=C\c2cccnc2)C1=O)c1cccc(OC(F)F)c1	-28.3%
O=C(CN1C(=O)NC2(CCOc3ccccc32)C1=O)Nc1cccc([N+](=O)[O-])c1 (stereo unspecified)	-4.96%
CNS(=O)(=O)c1ccc(N2CCCC2=O)c([N+](=O)[O-])c1	-6.08%
O=C(CSc1ncnc2sccc12)NC1CCS(=O)(=O)C1 (stereo unspecified)	-10.8%
O=C(Nc1ccc(NC(=O)c2ccco2)c(Cl)c1)c1cccc([N+](=O)[O-])c1	-19.9%
CCc1ccccc1OCC(=O)Nc1ccc2c(c1)OCCO2	3.6%
Cc1cccc(NC(=O)NC(=S)NC(=O)c2ccccc2)c1	-26.4%
CCN(CC(=O)NC(C)C)C(=O)c1cc(S(=O)(=O)N2CCCCC2)ccc1N1CCCCC1	-37.7%
O=C(COC(=O)c1ccccn1)NNC(=O)c1ccc(Br)cc1	-3.43%
CCC1CCCCN1C(=S)NC(=O)c1ccco1 (stereo unspecified)	5.19%
COc1cc(SC#N)ccc1N=Cc1c(C)[nH]n(-c2ccc(C)cc2)c1=O	67.5% (active)
Nc1nc(COC(=O)CCC(=O)c2ccc(Cl)cc2)nc(Nc2ccccc2)n1	67.8% (active)
COc1ccccc1CNC(=O)c1ccc(Cl)c(S(=O)(=O)N2CCCC2)c1	-20%
COc1ccc(/C=N/NC(=O)c2ccc3c(c2)OCCO3)c(OC)c1	-14.1%
Oc1ccc2ccccc2c1N=Nc1nccs1	61% (active)
CN1C(=O)c2cccc3c(N)ccc(c23)C1=O	41.1% (active)
Cc1ccc(-n2[nH]c(C)c(/C=N/N3C(=O)c4cccc5cccc(c45)C3=O)c2=O)cc1	-11.8%
COc1ccc(NC(=O)Nc2ccc3c(c2)C(=O)N([C@H](C)CO)C[C@H](C)[C@@H](CN(C)C(=O)Nc2ccc4c(c2)OCO4)O3)cc1	1.29%
O=c1c2ccccc2nc2n1C(CSc1ccc(F)cc1)CN2 (stereo unspecified)	-5.98%
O=C(CN1C(=O)NC2(CCCC2)C1=O)Nc1cc(C(F)(F)F)ccc1N1CCOCC1	-28.3%

SMILES	inhibition
O=C(Nc1cccc(Br)c1)c1ccc2snnc2c1	-1.56%
CC[C@]12c3[nH]c4ccc(Cl)cc4c3CCN1C(=O)[C@@H](CC(=O)NCCCOC)C[C@@H]2C(=O)N1CCN(C(=O)C2CC2)CC1	-13.7%
COc1ccc(CCNC(=O)c2cc3sccc3n2C)cc1OC	-27.4%
CCN(C(=O)COC(=O)CCC(=O)c1cccs1)C1CCCCC1	-13.9%
COC(=O)[C@]1(Cc2ccccc2)N[C@H](CN(C)S(=O)(=O)c2ccc(OC(F)(F)F)cc2)[C@@H]2C(=O)N(Cc3ccccc3)C(=O)[C@@H]21	-14.3%
C[C@H](CO)N1C[C@H](C)[C@@H](CN(C)Cc2ccc(-c3ccccc3)cc2)Oc2ccc(NC(=O)Cn3cnnn3)cc2C1=O	-7.92%
Cc1ccc(NC(=O)c2ccc(Cl)nc2)cc1S(=O)(=O)N1CCOCC1	-13.6%
N#Cc1nc(-c2cccc3ccccc23)oc1N	56% (active)
CCNC(=O)CSc1nc(-c2ccccc2)cs1	4.28%
CCOC(=O)N1CCN(C(=O)C2CCN(c3ncnc4c3sc3cccc(F)c34)CC2)CC1	65.7% (active)
O=C(Cc1ccc(Cl)cc1)NC(=S)Nc1ccccc1O	61.6% (active)
COc1cccc(/C=N/NC(=O)c2[nH]nc3c2CCc2ccccc2-3)c1O	38.6% (active)
CCCc1nc2c(c(=O)c3ccccc3n2C)c(=O)n1C1CCCCCC1	41.5% (active)
COc1ccc(C(=O)C(C)OC(=O)c2cccc(S(=O)(=O)Nc3c(C)n(C)n(-c4ccccc4)c3=O)c2)cc1 (stereo unspecified)	-5.98%
CC[C@]12c3[nH]c4ccc(Cl)cc4c3CCN1C(=O)[C@@H](CC(=O)NCCCOC)C[C@@H]2C(=O)N1CCN(C(=O)c2ccco2)CC1	-0.28%
O=C(COC(=O)COc1ccccc1F)Nc1cccc(S(=O)(=O)N2CCCCC2)c1	-27.3%
C/C=C/c1ccc(OCC(=O)NNC(=O)CN(C)S(=O)(=O)c2ccc(C)cc2)c(OC)c1	-47.6%
CCCCNC(=O)C(C)N(CCN(C)C)C(=O)CCCN1C(=O)NC(c2ccc(Cl)cc2)C(C(=O)OCc2ccccc2)=C1C (stereo unspecified)	-28.8%

Reference: PubChem BioAssay AID434989 (The Scripps Research Institute Molecular Screening Center, 2010)
